Bioassay records: PubChem, National Center for Advancing Translational Sciences (NCATS)
Nrf2 ARE act: Nrf2 pathway activation | Potency, µM (titrated, usually from 46.1 µM), inactives show top-dose activation, usual class: activators | AREc32 ARE-luciferase reporter (MCF7-derived line), luminescence, 24 h | hit rate 0.31% among 410,000; further: % of control where 0% means no effect; nearly all actives have a fitted effect of over 65% in size
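Luminescent ARE reporter assay in AREc32_Fluc cells: overnight plating at 37 deg C, 24 hr compound incubation, Steady-Glo added, 30 min RT before reading.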
Nrf2 block: inhibitors of Nrf2 signaling; A549 ARE-Fluc reporter, luciferase luminescence, 18-24 h; Potency, µM (titrated, usually from 46 µM), inactives show at the top dose activity change, negative = inhibition, usual class: inhibitors; hit rate 2.1% among 360,000; AID 504444; further: on the % scale 0 is the no-effect control and ±100 the full control effect; nearly all actives have a fitted effect of over 60% in size
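Nrf2 activity is the BugLite luminescence, read 15 min after reagent at room temperature, following CellTiter-Fluor cytotoxicity readout (30 min, 37C). Compound titrations were applied for 18-24 h to 5000 A549 ARE_Fluc cells/well in 5% FBS OPTI-MEM.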
ATXN2 expr inh: inhibitors of ATXN2 expression | Potency, µM (top dose mostly 57 µM), for the others: at the highest dose activity change, negative = inhibition, most hits filed as inhibitors | hit rate 0.72% among 360,000 | HEK-293 ATXN2-luciferase reporter, luminescence, 24 h; further: on the % scale 0 is the no-effect control and ±100 the full control effect; nearly all actives have a fitted effect of over 55% in size
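ATXN2-luciferase reporter cells (luciferase flanked by upstream and downstream ATXN2 gene portions) were treated 24 h at 37 °C with compounds at up to 57 uM. SteadyGlo luminescence gave expression; GF-AFC fluorescence gave viability.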
A549 viability: counter-screen for Nrf2 inhibitors: cytotoxicity in A549 cells; AID 504648; Potency, µM (titrated, usually from 46 µM), for the others: top-dose activity change, negative = cytotoxicity, usual class: inhibitors; A549 ARE-Fluc cells, CellTiter-Fluor viability, 18-24 h; hit rate 0.16% among 390,000; further: on the % scale 0 is the no-effect control and ±100 the full control effect
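A549 ARE_Fluc cells in 5% FBS OPTI-MEM were exposed to compounds in concentration-response for 18-24 h at 37 deg C. Viability was read by CellTiter-Fluor fluorescence (Ex 405/Em 525) after 30 min, before the luciferase read.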
S2 tox: viability counter-screen for ATXN expression inhibitors; S2 cells (HEK-293 line with an ATXN2-luciferase reporter) viability, CellTiter-Fluor protease fluorescence, 24 h; Potency, µM (highest dose often 56.7 µM), actives largely listed as cytotoxic; hit rate 0.49% among 400,000; AID 651635; further: nearly all actives have a fitted effect of over 40% in size
The depositor's hits bear a star; i = inactive; ? = inconclusive; . = not tested or not shown. An excerpt weighted towards active compounds, which were near 2.9% of everything screened. The call rests on the fitted dose curve; in most records, active means well fitted curve in the direction sought with a large enough effect; inconclusive means small, poorly fitted or top-dose-only effect, or another doubt; inactive means no such curve, though single readings can be large; an effect the other way counts as inactive or inconclusive. Potency means the concentration at half of the fitted maximal effect.

SMILES | Nrf2 ARE act | Nrf2 block | ATXN2 expr inh | A549 viability | S2 tox
COc1ccc(N2CC(C(=O)Nc3c4c(nn3-c3ccc(OC)cc3)CS(=O)(=O)C4)CC2=O)cc1 (stereo unspecified) | 0% | 14% | 5% | 3% | i
O=C(CN1CCOCC1)NC1CC2CCC1C2 (stereo unspecified) | 1% | 15% | 0% | -1% | i
Cc1cccc(C(=O)Nc2ccccc2C(=O)Nc2ccc(C(=O)O)cc2)c1 | 0% | -15% | 12% | -13% | i
Cc1ccc(C(=O)Nc2nc(-c3ccco3)c(-c3ccco3)s2)o1 | 1.3µM* | -7% | 9% | -2% | i
CCOc1ccc2nc(NC(=O)CN3C(=O)C4CCCCC4C3=O)sc2c1 (stereo unspecified) | 3% | 9% | 8% | 2% | i
CSCC[C@H](NC(=O)OC(C)(C)C)C(=O)N/N=C/c1cccc2cccnc12 | 19% | 20% | 28µM* | 7% | i
Cc1ccc(/C=N/Nc2ncc(Cl)cc2Cl)s1 | 3% | ? | 13% | 5.8µM* | i
Cc1ccc(SCCC(=O)N/N=C/c2ccccc2O)cc1 | -1% | 9% | 25µM* | 2% | i
COc1ccc(NC(=O)c2cc(-c3cccs3)on2)c(OC)c1 | 1.3µM* | 4% | -17% | 8% | i
O=c1cc(COn2nnc3ccc(C(F)(F)F)cc32)nc2sccn12 | -1% | 2% | -28% | -2% | i
CCN(C(=O)CSc1cc(C)c2ccc(OC)cc2n1)C1CCS(=O)(=O)C1 (stereo unspecified) | -1% | -4% | 8% | 0% | i
CC(C)(CO)NCc1ccccc1OCC(=O)Nc1ccccc1 | 0% | 6% | 0% | 1% | i
COCCN(Cc1ccccc1)C(=O)c1cc(-c2ccc(OC)c(OC)c2)nc2ccccc12 | 8% | 18µM* | -5% | ? | i
CCOc1ccc(C(=O)Nc2ccc3nc(Nc4cccc(C(F)(F)F)c4)cc(C)c3c2)cc1OCC | 0% | -24% | 4% | -8% | i
Cc1cc(=O)[nH]c2nnc(SCc3cccc(F)c3)n12 | 0% | . | . | -18% | .
CC(C)Oc1ccc(CNC(=O)CN2C(=O)CCc3cc(S(=O)(=O)N4CCCCC4)ccc32)cc1 | 0% | . | 5% | -1% | i
O=S(=O)(c1ccc(NC(=S)NCc2cccnc2)cc1)N1CCCCC1 | 0% | 23µM* | . | -22% | ?
COc1ccc(Cn2c(C(=O)O)c(CNCCc3ccccc3Cl)c3ccc(C)cc32)cc1 | 5% | ? | ? | ? | 18µM*
CC1=CC(=O)C(Sc2ccc(C)cc2)=CC1=O | 13µM* | . | . | . | .
O=C(Nc1cccc2c1CCCC2)c1cc([N+](=O)[O-])ccc1Cl | 20% | ? | 25µM* | -12% | i
CC(=O)N1CCc2cc(S(=O)(=O)N3CC(C)CC(C)C3)ccc21 (stereo unspecified) | 0% | ? | -2% | -2% | i
CC(C)(C)c1cc(C(C)(C)C)c2oc(=O)c(-c3nc4ccc(C(=O)O)cc4[nH]3)cc2c1 | 0% | . | . | ? | .
Oc1ccccc1-c1nnc(-c2ccc(C(F)(F)F)cc2)o1 | 24% | 20% | 55% | -7% | i
O=C(OCC(=O)N1CCC(c2ccccc2)=N1)c1ccc([N+](=O)[O-])s1 | 13% | 23µM* | -17% | ? | i
CCOc1ccccc1CNC(=O)c1ccc(Cn2c(SCc3ccccc3)nc3cccnc32)cc1 | 6% | 21µM* | . | -16% | .
SMILES | Nrf2 ARE act | Nrf2 block | ATXN2 expr inh | A549 viability | S2 tox
CCN(CC)c1ccc(/C=N/NC(=O)CCC(=O)NCc2ccccc2)c(O)c1 | 1% | -19% | 3.5µM* | -10% | i
CCN(CC)CCNC(=O)c1ccc(NC(=O)c2cn(-c3ccc(F)cc3)nc2-c2cccc(OC)c2)cc1 | 5% | 2% | ? | -26% | 28µM*
NC(N)=NN=C1c2ccccc2-c2ccccc21 | 0% | 2% | -23% | -4% | i
CCCCCNC(=O)c1cccc(S(=O)(=O)N2CC3(C)CC2CC(C)(C)C3)c1 (stereo unspecified) | 0% | 26µM* | -2% | -17% | ?
COc1ccc(CN2C[C@@H](CO)O[C@@H](n3cnc4c(NC5CCC5)ncnc43)C2)cc1 | 0% | . | 13% | . | i
CCN(CC)S(=O)(=O)c1ccc(C(=O)Nc2nnc(-c3ccco3)o2)cc1 | 0% | ? | . | -18% | i
O=C(Nc1ccc(N2CCOCC2)cc1)c1cccc(S(=O)(=O)N2CCCCC2)c1 | 0% | 21µM* | -1% | -13% | i
COc1ccc(Nc2ccc3cc(S(=O)(=O)N4CCCC4)ccc3n2)cc1Cl | 4% | 26µM* | -37% | -25% | i
O=c1[nH]c(/C=C/c2ccccc2[N+](=O)[O-])nc2ccccc12 | 1.3µM* | 5% | 10% | 7% | i
Cc1cc(C(=O)CCl)c(C)n1CCc1ccc(F)cc1 | ? | ? | ? | 1% | .
Cc1nc2c(C)cccn2c(=O)c1NC(=O)c1ccc2c(c1)OCO2 | 0% | 16% | 3% | 6% | i
Cc1cc[n+](-c2nc([O-])sc2/C=N/Nc2ccc([N+](=O)[O-])cc2)cc1 | 0% | -3% | -14% | -9% | i
O=C(Cc1ccc(NC(=O)C2CCCN(C(=O)CCc3ccccc3)C2)cc1)Nc1cccc(C(=O)N2CCCCC2)c1 (stereo unspecified) | 4% | ? | -8% | -7% | i
Cc1ccc(C(=O)C(c2ccccc2)N2Cc3ccccc3C2=N)cc1 (stereo unspecified) | 4% | ? | 0% | -12% | 14µM*
Cc1[nH]c2ccccc2c1/C=N/NC(=S)NC(C)C | 5% | 15µM* | -13% | ? | i
CCOC(=O)c1c(SCCN2CCCCC2)n(-c2ccccc2)c(=S)n(-c2ccccc2)c1=O | -1% | 3% | 20µM* | 9% | ?
Cc1occc1C(=O)Nc1nnc(-c2cccs2)s1 | 11µM* | ? | 25% | -3% | ?
Cn1c(/C(C#N)=C/c2ccccc2Br)nc2ccccc21 | 8.9µM* | ? | . | ? | .
